Screening data from PubChem BioAssay.
Compounds with a hit are over-represented: about 4.8% of the library has one in this group of screens.
DAX1 inh-1 = inhibits human nuclear receptor DAX1; P51843; HEK293 Gal4-DAX1 luciferase reporter, luminescence; inhibition, % at 6.75 µM; 340,000 tested, 0.99% active;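 active = inhibition above the mean over all tested compounds plus 3 SD, cut at about 4.2% in these data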;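 also: inhibition shows as a rise in luminescence from relieved DAX1 repression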
Target sequence (P51843 207-470 limits assumed): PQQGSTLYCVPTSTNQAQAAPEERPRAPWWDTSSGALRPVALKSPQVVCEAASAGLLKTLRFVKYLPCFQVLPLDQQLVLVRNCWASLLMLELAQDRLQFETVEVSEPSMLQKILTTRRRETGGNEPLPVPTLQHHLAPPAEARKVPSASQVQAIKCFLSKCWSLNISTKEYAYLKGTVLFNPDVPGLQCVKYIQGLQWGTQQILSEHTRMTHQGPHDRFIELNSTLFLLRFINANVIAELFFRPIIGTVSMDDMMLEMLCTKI
hgDAF12 agonist = activates the H. glycines DAF-12 receptor ligand-binding domain; HEK293 GAL4-hgDAF12 UAS-luciferase reporter, agonist luminescence; normalized to butyrate control; activation, % at 6.8 µM; 370,000 tested, 1.8% active; AID 687014;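 active = activation above a cutoff set at the mean of all screened compounds plus 3 SD, cut at about 10% in these data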
DAX1 inh-2 = blocks DAX1 repression of SF-1 activated StAR promoter; HEK293T StAR-luciferase reporter, SF-1/DAX-1 repression relief; inhibition, % at 6.8 µM; 370,000 tested, 1.1% active; AID 652010;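 active = inhibition above the mean over all tested compounds plus 3 SD, cut at about 3.6% in these data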;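 also: higher inhibition means more luminescence from relief of DAX-1 repression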
hcDAF12 agonist = activates DAF-12 receptor from parasite H. contortus | AID 652067 | 370,000 tested, 1.4% active | HEK293 hcDAF-12 lit1-tk-luc reporter, luminescence; 0% DMSO, 100% Δ7-dafachronic acid | activation, % at 6.8 µM;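 active = activation above the mean of all tested compounds plus 3 SD, cut at about 5.5% in these data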
SMARCA2 activ = SMARCA2 function activation, primary screen. 370,000 tested, 1% active. MG213 cells, MMTV-luciferase reporter, dexamethasone, overnight. activation, % at 9.1 µM; in the data active = activation above about 7.8%
ssDAF-12 act = S. stercoralis DAF-12 activation, primary screen; HEK293 ssDAF-12/GRIP1 lit1-tk-luc reporter, luminescence; % of 3 µM dafachronic acid response; activation, % at 6.8 µM; 370,000 tested, 1% active;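 active = activation above the mean over all tested compounds plus 3 SD, cut at about 0.9% in these data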
DAX1 conf = confirmation of human DAX1 (NR0B1) inhibitors; AID 652134; 2,400 tested, 87% active; shares compounds with DAX1 inh-2; inhibition, % at 6.8 µM; HEK293T StAR-promoter luciferase reporter, SF-1/DAX-1 repression;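 active = inhibition above the average of every tested compound plus 3 SD, cut at about 3.8% in these data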;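 also: active compounds raise luminescence by relieving repression of the StAR reporter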
SF1 mutant ctr = counter-screen for DAX1 inhibitors: nonselective inhibitors with SF-1 AF2 mutant; shares compounds with DAX1 inh-2; HEK293 StAR-luciferase, luminescence; inhibition, % at 6.8 µM; 2,400 tested, 78% active; AID 652136;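 active = inhibition above the mean of all tested compounds plus 3 SD, cut at about 3% in these data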
Hits are given with their value.

Screening c1ccc(-c2noc(-c3ccc4ccccc4c3)n2)cc1 returned DAX1 inh-1 inactive, hgDAF12 agonist inactive, DAX1 inh-2 inactive, hcDAF12 agonist inactive, SMARCA2 activ inactive and ssDAF-12 act inactive.
`CCOC(=O)c1ccc2nc(C)c3c(c2c1)OC(C)C3` (centres undefined) gave DAX1 inh-1 inactive, hgDAF12 agonist inactive, DAX1 inh-2 inactive, hcDAF12 agonist inactive, SMARCA2 activ inactive and ssDAF-12 act inactive.
O=c1oc(Nc2ccccc2Cl)nc2ccccc12 was read as DAX1 inh-1 inactive, hgDAF12 agonist 10.7, DAX1 inh-2 4.8, hcDAF12 agonist inactive, SMARCA2 activ inactive, ssDAF-12 act inactive, DAX1 conf 10.1 and SF1 mutant ctr 3.8.
`Nc1nnc(SCC(=O)N2CCN(c3ccccc3)CC2)s1` gave DAX1 inh-1 inactive, hgDAF12 agonist inactive, DAX1 inh-2 inactive, hcDAF12 agonist inactive, SMARCA2 activ inactive and ssDAF-12 act inactive.
Screening Cc1ccc2nc(-c3cccc(Br)c3)c(Cc3ccccn3)n2c1 returned hgDAF12 agonist inactive, DAX1 inh-2 5.1, hcDAF12 agonist inactive, SMARCA2 activ inactive, ssDAF-12 act 1.1, DAX1 conf 7.8 and SF1 mutant ctr 5.0.
Screening CCOC(=O)N1CCC(Nc2nc3ccccc3n3nnnc23)CC1 returned DAX1 inh-1 inactive, hgDAF12 agonist inactive, DAX1 inh-2 inactive, hcDAF12 agonist inactive, SMARCA2 activ inactive and ssDAF-12 act inactive.
Screening COc1ccc(-c2cc3nc4n(c(=O)c3s2)CCC4)cc1 returned DAX1 inh-1 inactive, hgDAF12 agonist inactive, DAX1 inh-2 6.6, hcDAF12 agonist inactive, SMARCA2 activ inactive, ssDAF-12 act inactive, DAX1 conf 7.3 and SF1 mutant ctr inactive.
CC[C@@H](CCC(=O)N(c1ccccc1)c1ccccc1)c1ccc(C)cc1 was read as hgDAF12 agonist inactive, DAX1 inh-2 inactive, hcDAF12 agonist inactive, SMARCA2 activ inactive and ssDAF-12 act inactive.
For Clc1ccc(-c2cn3cc(Br)ccc3n2)cc1Cl the results were DAX1 inh-1 inactive, hgDAF12 agonist 23, DAX1 inh-2 8.0, hcDAF12 agonist 14, SMARCA2 activ inactive, ssDAF-12 act 3.0, DAX1 conf 13 and SF1 mutant ctr 5.2.
Screening Cc1ccc(NC(=O)COc2ccc3c(c2)OCO3)c(Cl)c1 returned DAX1 inh-1 inactive, hgDAF12 agonist 13, DAX1 inh-2 5.0, hcDAF12 agonist inactive, SMARCA2 activ inactive, ssDAF-12 act inactive, DAX1 conf 9.2 and SF1 mutant ctr 4.3.
`C[C@H](NS(=O)(=O)c1ccc(Cl)cc1)C(=O)OCC(=O)Nc1cc(S(=O)(=O)N2CCOCC2)ccc1Cl` gave DAX1 inh-1 inactive, hgDAF12 agonist inactive, DAX1 inh-2 7.7, hcDAF12 agonist inactive, SMARCA2 activ inactive, ssDAF-12 act inactive, DAX1 conf inactive and SF1 mutant ctr inactive.
Screening CN1CCCC(OC(=O)c2ccc3c(c2)OCCO3)C1 (centres undefined) returned DAX1 inh-1 inactive, hgDAF12 agonist inactive, DAX1 inh-2 5.4, hcDAF12 agonist inactive, SMARCA2 activ inactive, ssDAF-12 act inactive, DAX1 conf 6.4 and SF1 mutant ctr 3.2.
Screening CCN(C(=O)c1cc2c(=O)n3ccccc3nc2n1C)C1CCCCC1 returned DAX1 inh-1 inactive, hgDAF12 agonist inactive, DAX1 inh-2 4.9, hcDAF12 agonist inactive, SMARCA2 activ inactive, ssDAF-12 act inactive, DAX1 conf 4.6 and SF1 mutant ctr inactive.
Cc1ccc2nc(-c3cccc(Br)c3)c(Cc3ccccc3C(F)(F)F)n2c1 was read as hgDAF12 agonist inactive, DAX1 inh-2 5.1, hcDAF12 agonist inactive, SMARCA2 activ inactive, ssDAF-12 act inactive, DAX1 conf 4.0 and SF1 mutant ctr 4.2.
For Cc1c(Cl)cccc1N1C(=O)CC(NNC(=O)c2cccnc2)C1=O (centres undefined) the results were DAX1 inh-1 inactive, hgDAF12 agonist inactive, DAX1 inh-2 inactive, hcDAF12 agonist inactive, SMARCA2 activ inactive and ssDAF-12 act inactive.
`Cc1ccc(NC(=O)c2ccc3c(c2)OCCO3)nc1` gave DAX1 inh-1 inactive, hgDAF12 agonist 12, DAX1 inh-2 6.1, hcDAF12 agonist inactive, SMARCA2 activ inactive, ssDAF-12 act inactive, DAX1 conf inactive and SF1 mutant ctr inactive.
`CCn1c(C(C)NC(=O)c2ccc(OC)c(OC)c2)nc2ccccc21` (centres undefined) gave DAX1 inh-1 inactive, hgDAF12 agonist inactive, DAX1 inh-2 inactive, hcDAF12 agonist inactive, SMARCA2 activ inactive and ssDAF-12 act inactive.
For CCCCS/C(N)=N/N=C/c1cc(C)ccc1O the results were DAX1 inh-1 inactive, hgDAF12 agonist inactive, DAX1 inh-2 inactive, hcDAF12 agonist inactive, SMARCA2 activ inactive and ssDAF-12 act inactive.
`COc1ccc(O)c(C(=O)CC(=O)c2cccnc2)c1` gave DAX1 inh-1 inactive, hgDAF12 agonist inactive, DAX1 inh-2 6.5, hcDAF12 agonist inactive, SMARCA2 activ 13, ssDAF-12 act inactive, DAX1 conf 7.3 and SF1 mutant ctr 6.9.
Cc1ccsc1C(=O)OCC(=O)N1CCc2ccccc2C1 was read as DAX1 inh-1 inactive, hgDAF12 agonist 11, DAX1 inh-2 6.9, hcDAF12 agonist inactive, SMARCA2 activ inactive, ssDAF-12 act inactive, DAX1 conf 13 and SF1 mutant ctr 5.9.
Screening C(=NOCc1ccccc1)c1ccncc1 returned DAX1 inh-1 inactive, hgDAF12 agonist inactive, DAX1 inh-2 inactive, hcDAF12 agonist inactive, SMARCA2 activ inactive and ssDAF-12 act inactive.
CC(C)Oc1ccc(S(=O)(=O)N2CCCCC2)cc1NC(=O)CN1C(=O)NC(C)(C2CC2)C1=O (centres undefined) was read as DAX1 inh-1 inactive, hgDAF12 agonist inactive, DAX1 inh-2 4.7, hcDAF12 agonist inactive, SMARCA2 activ inactive, ssDAF-12 act inactive, DAX1 conf inactive and SF1 mutant ctr inactive.
For COc1cc(Cn2cc([C@]34C[C@H]5C(=O)N(C)CC(=O)N5[C@H]3N(S(=O)(=O)c3ccccc3)c3ccccc34)c3ccccc32)cc(OC)c1 the results were hgDAF12 agonist inactive, hcDAF12 agonist inactive and ssDAF-12 act inactive.
Screening C=CCOc1c(CNn2nnnc2N)cccc1OC returned DAX1 inh-1 inactive, hgDAF12 agonist inactive, DAX1 inh-2 inactive, hcDAF12 agonist inactive, SMARCA2 activ inactive and ssDAF-12 act inactive.
For Cc1ccc(NC(=O)c2nc[nH]c2C(=O)NCCCCCCNC(=O)c2[nH]cnc2C(=O)Nc2ccc(C)cc2)cc1 the results were DAX1 inh-1 inactive, hgDAF12 agonist inactive, DAX1 inh-2 inactive, hcDAF12 agonist inactive, SMARCA2 activ inactive and ssDAF-12 act inactive.
`CCOC(=O)c1cnc(SC)nc1N` gave DAX1 inh-1 inactive, hgDAF12 agonist inactive, DAX1 inh-2 inactive, hcDAF12 agonist inactive, SMARCA2 activ inactive and ssDAF-12 act inactive.
